# In PubChem BioAssay:
# Active and inactive are the calls of the source.
# Tests used:
# [1] = target: Albumin (Bos taurus) (UniProt P02769); experiment: compounds binding labelled BSA control protein – biochemical, small-molecule microarray, Alexa647 label, 635/667 nm fluorescence, artefact control for SMM control protein annotation, profiling panel (AID 1118); conditions: BSA-A647 binding, fluorescence 635 nm, higher = more signal;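 also: score merges 667 nm emission intensity and signal-to-noise per printed compound spot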
# Sequence of Albumin (Bos taurus) (P02769 whole entry, looked up): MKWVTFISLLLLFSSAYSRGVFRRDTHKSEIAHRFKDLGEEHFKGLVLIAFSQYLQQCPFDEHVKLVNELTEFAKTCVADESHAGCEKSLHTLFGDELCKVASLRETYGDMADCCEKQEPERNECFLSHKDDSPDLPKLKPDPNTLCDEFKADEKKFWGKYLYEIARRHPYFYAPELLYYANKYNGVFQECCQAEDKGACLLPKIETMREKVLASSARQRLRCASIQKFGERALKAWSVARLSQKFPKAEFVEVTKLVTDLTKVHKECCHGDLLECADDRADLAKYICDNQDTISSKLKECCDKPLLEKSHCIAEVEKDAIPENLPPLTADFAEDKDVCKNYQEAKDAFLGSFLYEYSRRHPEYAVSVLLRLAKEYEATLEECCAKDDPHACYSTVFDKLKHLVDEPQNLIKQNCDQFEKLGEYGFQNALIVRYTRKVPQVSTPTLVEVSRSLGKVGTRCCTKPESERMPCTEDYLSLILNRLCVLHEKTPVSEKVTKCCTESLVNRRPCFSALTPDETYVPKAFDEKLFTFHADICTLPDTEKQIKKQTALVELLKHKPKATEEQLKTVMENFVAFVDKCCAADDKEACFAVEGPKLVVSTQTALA
# [2] = probe aXIP binding to arrayed compounds – biochemical, NeuroSMM set, 635/667 nm fluorescence, primary screen (AID 1119); conditions: small-molecule microarray, higher = more signal, called active from +8 up or from −8 down;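 also: probe is the protein aXip251-270 applied at 1 µg/mL to compound-printed slides; binding of probe to printed compounds measured as 667 nm fluorescence plus signal to noise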
# [3] = probe aNOTCH3 binding on compound microarray – biochemical, small-molecule microarray, 635/667 nm fluorescence, primary screen (AID 1120); conditions: higher = more signal;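 also: probe is a biotin-tagged antibody raised against NOTCH3 rather than NOTCH3 protein; score merges spot fluorescence near 667 nm with spot signal to noise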
# [4] = probe aNOTCH2 binding on compound microarray – biochemical, small-molecule microarray, 635/667 nm fluorescence, primary screen (AID 1121); conditions: higher = more signal;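 also: score merges feature fluorescence read at 667 nm with its signal to noise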
# [5] = target: Carbonic anhydrase 2 (Homo sapiens) (UniProt P00918); experiment: compounds binding carbonic anhydrase 2 – biochemical, small-molecule microarray, Alexa647-labelled CAII, profiling panel (AID 1122); conditions: CAII-A647 binding fluorescence, higher = more signal
# [6] = COS7 lysate on small-molecule microarray, probe aHis, 635 nm (AID 1123); conditions: COS7 cell lysate, fluorescence, higher = more signal;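 also: z-score combines 667nm fluorescence intensity with signal-to-noise per printed compound spot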
# [7] = probe aLAP1 signal on lysate-treated microarray – cell lysate, small-molecule microarray, COS7 lysate, primary screen (AID 1124); conditions: probe aLAP1, fluorescence, higher = more signal;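 also: lysate comes from COS7 cells expressing LAP1 and is applied at 0.3 µg/mL; score merges spot fluorescence near 667 nm with signal-to-noise over triplicate slides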
# [8] = system: Sam68 (KHDRBS1); experiment: compounds binding KHDRBS1 protein – biochemical, small-molecule microarray, 635 nm fluorescence, primary screen (AID 1125); conditions: higher = more signal;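 also: score merges 667 nm channel intensity with signal to noise over triplicate slides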
# [9] = system: Chordin-like protein 2 (CHRDL2); experiment: compounds binding chordin-like 2 – biochemical, small-molecule microarray, 635 nm fluorescence, primary screen (AID 1126); conditions: fluorescence 635 nm, higher = more signal;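 also: printed compound slides probed with Chrdl2 protein at 4 µg/mL for 1 h at 4 C; score merges 667 nm emission intensity with signal to noise over three replicate slides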
# [10] = target: Concanavalin-A (Canavalia ensiformis) (UniProt P02866); experiment: compounds binding concanavalin A lectin – biochemical, small-molecule microarray, Alexa647 label, 635 nm, artefact control for SMM control protein annotation, primary screen (AID 1127); conditions: ConA-A647 binding fluorescence, higher = more signal;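 also: z combines 667 nm emission intensity with signal-to-noise across three replicate slides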
# Sequence of Concanavalin-A (Canavalia ensiformis) (P02866 whole entry, looked up): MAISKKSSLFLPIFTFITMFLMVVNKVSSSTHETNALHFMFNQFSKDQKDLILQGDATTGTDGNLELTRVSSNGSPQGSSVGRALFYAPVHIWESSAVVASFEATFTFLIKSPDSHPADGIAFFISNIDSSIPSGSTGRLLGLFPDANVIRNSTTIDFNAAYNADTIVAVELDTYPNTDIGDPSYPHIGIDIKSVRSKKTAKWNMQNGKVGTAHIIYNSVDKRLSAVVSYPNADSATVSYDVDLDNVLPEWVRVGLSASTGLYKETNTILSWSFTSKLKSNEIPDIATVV
# [11] = compounds binding Alexa647 anti-His antibody – biochemical, small-molecule microarray, 635 nm fluorescence, artefact control for SMM control protein annotation, primary screen (AID 1128); conditions: higher = more signal;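 also: score merges feature fluorescence with signal-to-noise for each printed compound spot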
# [12] = system: Human papillomavirus type 1a E7 protein (residues 1-88); experiment: HPV1a E7 small-molecule binders, primary screen, biochemical, small-molecule microarray, residues 1-88, 635 nm (AID 1129); conditions: small-molecule microarray binding, fluorescence 635 nm; higher = more signal
# [13] = target: Focal adhesion kinase 1 (Homo sapiens) (UniProt Q05397); experiment: PTK2 protein binding on printed compound slides – biochemical, small-molecule microarray, 635/667 nm fluorescence, BSA, DTT, primary screen (AID 1130); conditions: 635 nm fluorescence, higher = more signal;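 also: composite of spot emission at 667 nm and signal to noise over triplicate slides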
# Sequence of Focal adhesion kinase 1 (Homo sapiens) (Q05397 whole entry, looked up): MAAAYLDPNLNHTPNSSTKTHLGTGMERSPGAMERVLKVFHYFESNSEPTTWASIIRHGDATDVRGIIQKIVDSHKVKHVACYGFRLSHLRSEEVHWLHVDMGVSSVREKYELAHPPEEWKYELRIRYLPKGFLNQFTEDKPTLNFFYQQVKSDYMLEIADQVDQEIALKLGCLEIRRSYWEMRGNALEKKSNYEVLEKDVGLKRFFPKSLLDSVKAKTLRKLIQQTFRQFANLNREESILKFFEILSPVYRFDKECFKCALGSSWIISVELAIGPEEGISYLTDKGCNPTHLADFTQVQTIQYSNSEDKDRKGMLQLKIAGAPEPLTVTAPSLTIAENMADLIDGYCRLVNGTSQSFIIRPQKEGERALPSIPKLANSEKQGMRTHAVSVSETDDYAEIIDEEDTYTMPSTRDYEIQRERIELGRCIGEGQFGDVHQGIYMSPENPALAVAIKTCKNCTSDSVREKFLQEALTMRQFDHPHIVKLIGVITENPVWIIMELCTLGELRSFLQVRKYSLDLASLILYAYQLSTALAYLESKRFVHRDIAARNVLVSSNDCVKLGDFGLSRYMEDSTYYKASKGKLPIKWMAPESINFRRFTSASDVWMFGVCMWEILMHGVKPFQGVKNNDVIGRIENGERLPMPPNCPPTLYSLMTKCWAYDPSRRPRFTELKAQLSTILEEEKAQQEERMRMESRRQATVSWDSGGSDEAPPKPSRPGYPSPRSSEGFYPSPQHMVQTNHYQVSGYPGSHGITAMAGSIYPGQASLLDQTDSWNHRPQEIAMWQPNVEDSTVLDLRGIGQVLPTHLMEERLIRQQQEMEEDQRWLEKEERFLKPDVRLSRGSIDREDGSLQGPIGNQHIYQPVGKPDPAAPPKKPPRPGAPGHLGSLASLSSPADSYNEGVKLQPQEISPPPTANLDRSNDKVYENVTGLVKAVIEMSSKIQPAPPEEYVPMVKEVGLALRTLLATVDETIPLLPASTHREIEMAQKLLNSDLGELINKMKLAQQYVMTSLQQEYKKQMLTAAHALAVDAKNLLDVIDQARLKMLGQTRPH
# [14] = system: Fibrinogen (Alexa647-labelled); experiment: Alexa647-fibrinogen binding to printed small molecules – biochemical, small-molecule microarray, 635/667 nm fluorescence, artefact control for SMM control-protein annotation, profiling panel (AID 1131); conditions: fibrinogen-A647 binding fluorescence, higher = more signal;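 also: z-score merges 667 nm fluorescence with per-spot signal-to-noise over triplicate slides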
# [15] = target: Follistatin (Homo sapiens) (UniProt P19883); experiment: FST protein binding to printed compounds – biochemical, small-molecule microarray, 635/667 nm fluorescence, primary screen (AID 1132); conditions: 635 nm fluorescence, higher = more signal
# Sequence of Follistatin (Homo sapiens) (P19883 whole entry, looked up): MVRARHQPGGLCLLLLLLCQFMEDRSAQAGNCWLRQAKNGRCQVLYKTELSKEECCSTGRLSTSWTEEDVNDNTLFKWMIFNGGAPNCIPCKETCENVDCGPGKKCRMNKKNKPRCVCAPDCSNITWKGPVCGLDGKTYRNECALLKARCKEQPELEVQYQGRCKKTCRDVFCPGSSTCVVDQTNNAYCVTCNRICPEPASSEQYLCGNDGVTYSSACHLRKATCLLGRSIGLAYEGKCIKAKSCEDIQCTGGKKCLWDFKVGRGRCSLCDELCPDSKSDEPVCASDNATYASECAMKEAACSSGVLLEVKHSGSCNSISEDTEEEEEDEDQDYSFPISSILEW
# [16] = target: Fibroblast growth factor 2 (Homo sapiens) (UniProt P09038); experiment: basic fibroblast growth factor binding to printed compounds – biochemical, small-molecule microarray, 635/667 nm fluorescence, primary screen (AID 1133); conditions: FGF2, fluorescence 635/667, higher = more signal
# Sequence of Fibroblast growth factor 2 (Homo sapiens) (P09038 whole entry, looked up): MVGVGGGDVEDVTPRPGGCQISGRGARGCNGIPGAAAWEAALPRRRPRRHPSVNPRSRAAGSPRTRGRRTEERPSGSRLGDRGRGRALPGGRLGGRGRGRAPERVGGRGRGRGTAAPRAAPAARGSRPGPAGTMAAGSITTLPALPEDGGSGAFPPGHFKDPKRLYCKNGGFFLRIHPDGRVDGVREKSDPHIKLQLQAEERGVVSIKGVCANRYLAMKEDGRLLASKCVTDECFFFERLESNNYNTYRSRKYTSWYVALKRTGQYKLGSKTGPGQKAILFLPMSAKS
# [17] = JC-1 mitochondrial potential readout, lung cancer cells – cell-based, A549, JC-1 fluorescence, basal, 24 h, 100 nL, profiling panel (AID 1138); conditions: higher = more signal;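 also: A549 lung adenocarcinoma cells under basal conditions with no added stimulus; test concentration not given here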
# [18] = system: Lefty1; experiment: Lefty1 protein binding to printed compounds – biochemical, small-molecule microarray, 635/667 nm fluorescence, primary screen (AID 1139); conditions: fluorescence 635/667, higher = more signal
# [19] = system: wheat germ agglutinin (Triticum aestivum), Alexa647-labelled; experiment: Alexa647-WGA lectin binding to printed small molecules – biochemical, small-molecule microarray, 635/667 nm fluorescence, artefact control for SMM control-protein annotation, profiling panel (AID 1140); conditions: WGA-A647 binding, 635 nm fluorescence, higher = more signal;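 also: score merges 667 nm feature emission with signal to noise over triplicate slides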
# [20] = target: Luciferin 4-monooxygenase (Photinus pyralis) (UniProt P08659); experiment: inhibition of purified Photinus pyralis luciferase – biochemical, luminescence, purified enzyme, 2006 set, primary screen (AID 1141); conditions: purified firefly luciferase, SteadyGlo luminescence, 30 min; higher = more signal, called active from +8 up or from −8 down;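 also: cell-free assay with purified firefly luciferase at 100 ng per well in PBS; test concentration not given here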
# Sequence of Luciferin 4-monooxygenase (Photinus pyralis) (P08659 whole entry, looked up): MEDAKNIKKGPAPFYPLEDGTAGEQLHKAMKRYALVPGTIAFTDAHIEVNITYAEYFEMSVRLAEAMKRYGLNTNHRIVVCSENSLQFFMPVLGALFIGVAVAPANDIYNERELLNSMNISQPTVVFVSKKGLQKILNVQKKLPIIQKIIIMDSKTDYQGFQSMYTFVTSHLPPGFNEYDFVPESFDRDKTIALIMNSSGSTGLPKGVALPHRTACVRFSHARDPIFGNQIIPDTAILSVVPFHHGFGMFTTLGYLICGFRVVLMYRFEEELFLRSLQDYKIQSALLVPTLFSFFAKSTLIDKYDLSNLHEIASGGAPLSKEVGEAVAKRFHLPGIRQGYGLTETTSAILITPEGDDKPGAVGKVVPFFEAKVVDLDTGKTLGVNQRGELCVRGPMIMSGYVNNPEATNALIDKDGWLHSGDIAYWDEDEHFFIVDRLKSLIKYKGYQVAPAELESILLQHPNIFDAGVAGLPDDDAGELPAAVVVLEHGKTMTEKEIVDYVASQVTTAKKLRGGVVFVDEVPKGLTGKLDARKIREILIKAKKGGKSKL
SMILES,composite z-score [1],composite Z-score [2],composite z-score [3],composite z-score [4],composite z-score [5],composite z-score [6],composite z-score [7],composite z-score [8],composite z-score [9],composite z-score [10],composite z-score [11],composite z-score [12],composite z-score [13],composite z-score [14],composite z-score [15],composite z-score [16],z-score [17],composite z-score [18],composite z-score [19],z-score [20]
CCOC(=O)C1=CCC(c2ccncc2)N(S(=O)(=O)c2ccc(C)cc2)C1 (stereo not given),0.924,0.525 (inactive),0.191,-0.0621,0.702,2.6,1.05,1.3,0.192,0.786,0.871,1.25,1.5,1.01,0.844,0.454,-0.497,0.353,0.829,-0.786 (inactive)
CCCCCN1CC=CC23O[C@@H]4/C=C\CCCOC(=O)C4[C@H]2C(=O)N(CCO)[C@@H]3C1=O (stereo not given in full),0.73,0.0463 (inactive),-0.18,-0.14,0.823,2.17,0.657,0.428,0.323,0.433,2.49,0.87,1.15,-0.728,-0.274,-0.0388,-0.953,0.126,0.759,-2.06 (inactive)
COc1ccc(C#Cc2ccc3c(c2)[C@]2(C(=O)N3)[C@H](c3ccccc3OCCO)N3[C@H](c4ccccc4)[C@H](c4ccccc4)OC(=O)[C@H]3[C@@H]2C(=O)NC[C@H](O)c2ccccc2)cc1,0.579,-0.419 (inactive),0.11,-0.0942,0.373,1.98,0.359,1.32,-0.0767,1.07,1.05,1.14,1.31,0.848,1.27,1.62,-1.25,1.06,0.319,0.412 (inactive)
COCCOC(=O)N1C(=O)[C@@]2(c3cc(C#CCCO)ccc31)[C@H](C(=O)N1CCN(c3ncccn3)CC1)[C@H]1C(=O)O[C@H](c3ccccc3)[C@H](c3ccccc3)N1[C@@H]2c1ccc(OCCO)cc1,0.788,-0.265 (inactive),0.199,-0.0817,0.621,2.13,0.419,1.29,0.372,1.12,1.12,1.23,-0.293,0.972,1.21,1.29,-1.28,0.92,1.02,-0.21 (inactive)
COc1ccc(NN2C(C(O)c3ccccc3)C=CC3C(=O)N(C4CCCCC4)C(=O)C32)cc1 (stereo not given),0.74,0.38 (inactive),0.147,-0.0047,0.749,2.67,0.4,1.32,-0.223,1.12,0.864,1.26,0.82,0.996,0.925,0.202,0.338,0.769,1.03,-0.684 (inactive)
CCOC(=O)C[C@H]1[C@H](OC(=O)c2cc3ccccc3oc2=O)[C@@H](NC(=O)Cc2ccc(OC)cc2)c2cc(OCCCO)ccc2N1C(=O)Cc1ccc(OC)cc1,0.112,0.594 (inactive),0.0522,-0.162,0.709,0.638,-0.0915,0.23,0.441,0.817,-0.279,-0.624,0.122,1.03,0.705,0.453,-0.202,0.983,0.348,0.827 (inactive)
CN1C(=O)C2C=CC(C(O)c3cccs3)N(N(c3ccccc3)c3ccccc3)C2C1=O (stereo not given),0.994,0.343 (inactive),0.17,-0.0037,0.714,1.69,0.518,1.02,-0.362,0.644,2.34,1.08,0.663,0.954,0.569,-0.469,0.7,0.169,1.06,-0.697 (inactive)
C=C[C@@H](CO)NS(=O)(=O)c1ccc(Br)cc1,0.225,-0.67 (inactive),-0.331,-0.17,-0.359,-0.412,-0.32,-2.22,0.222,-1.76,-0.371,-0.371,0.169,-0.387,0.0216,-0.446,-0.297,-0.809,-0.448,-1.23 (inactive)
O=C(c1ccccc1)N1Cc2ccccc2C[C@@]2(N=C(c3ccc(OCCCO)cc3)O[C@H]2c2ccccc2)C1=O,-0.106,1.71 (inactive),0.0193,-0.0876,0.588,2.43,0.548,1.3,0.639,1.05,1.89,1.21,1.18,0.826,1.44,1.44,-1.85,0.984,-0.17,-1.29 (inactive)
CCOC(=O)C1=CC[C@@H](c2ccccc2)N(S(=O)(=O)c2ccc(C)cc2)[C@@H]1C#N,0.118,0.4 (inactive),0.0112,-0.026,0.518,1.87,-0.0567,1.23,-0.315,0.855,2.09,1.15,0.165,0.317,0.351,-0.501,0.215,-0.0273,0.72,-0.323 (inactive)
CO[C@H]1O[C@H](CO)[C@@H](OC(=O)Nc2cccc(F)c2)[C@H](OC(=O)c2cc3ccccc3[nH]2)[C@H]1OC(=O)c1cc2ccccc2[nH]1,0.467,-0.0925 (inactive),-0.0048,-0.132,0.209,0.799,0.337,-0.537,-0.332,-0.732,-0.371,-0.486,0.23,0.836,0.498,-0.234,-0.68,0.379,0.513,-0.635 (inactive)
